From PubChem BioAssay
Activity calls are given as the source filed them.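 How the source made its calls: active means GFP response above 150% of the DMSO level; inconclusive means fewer than 70 events counted for a yeast strain; inactive means the rest.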

assay: AGP1-GFP expression modulators, hit retest, confirmation, cell-based, flow cytometry, S. cerevisiae, cherry picks (AID 2273);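 further: median GFP channel fluorescence over the whole cell population gate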; settings: S. cerevisiae AGP1-GFP strain, 3 h, at 10 µM

Compound | GFP response, % of DMSO
O=C(/C=C/c1ccc(F)cc1)NC(=S)NNC(=O)c1cnccn1 | 83.4% (inactive)
Cc1ccc(/C=C/C(=O)c2ccc(C)cc2)cc1 | 98.2% (inactive)
Cc1nn(Cc2ccc([N+](=O)[O-])cc2)c(=O)n1-c1cccc(Cl)c1 | 95.4% (inactive)
Cn1c(=O)[nH]c(=O)c2c1nc(N1CCCCC1)n2CCOc1ccccc1 | 104% (inactive)
COC(=O)NC1CCC(CC2CCC(NC(=O)OC)CC2)CC1 (stereo not given) | 94.7% (inactive)
COCCNC(=O)c1ccc(Cl)c(Cl)c1 | 100% (inactive)
COc1cc(-c2nc3ccccn3c2NCC2CCCO2)ccc1O (stereo not given) | 103% (inactive)
CC(=O)Nc1ccc(NC(=O)c2nc(S(=O)(=O)Cc3cccc(C)c3)ncc2Cl)cc1 | 97.4% (inactive)
O=C(COc1ccccc1[N+](=O)[O-])Nc1ccc(NC(=O)c2cc3ccccc3o2)cc1 | 99.8% (inactive)
CCOC(=O)/C(=N\NC(=O)c1ccccc1)c1ccccc1 | 96.5% (inactive)
COC(=O)c1ccc(N2C(=O)CC(Sc3n[nH]c(C)n3)C2=O)cc1 (stereo not given) | 101% (inactive)
CC(C)C(=O)NC(c1cccs1)c1cc([N+](=O)[O-])c2cccnc2c1O (stereo not given) | 101% (inactive)
Cc1ccc(/C=N/Nc2ncc(Cl)cc2Cl)s1 | 81.8% (inactive)
CCOC(=O)Cc1csc(NC(=O)c2sc3nc4c(C)cc(C)cc4cc3c2N)n1 | 97.2% (inactive)
Cn1cc([N+](=O)[O-])c(C(=O)Nc2nc(-c3ccc(Cl)cc3)cs2)n1 | 95.5% (inactive)
CCCCOC(=O)C1CCC[C@@H](C)N1 (stereo not given in full) | 102% (inactive)
CCN=C(NCC)SC1CC(=O)N(c2cccc(OCC)c2)C1=O (stereo not given) | 101% (inactive)
COc1ccc(NC2=C(Cl)C(=O)N(CCc3ccccc3)C2=O)c(OC)c1 | 97.9% (inactive)
COc1ccccc1-c1noc(CCC(=O)Nc2cccc(C(F)(F)F)c2)n1 | 102% (inactive)
COc1ccc(-c2csc(N(CC(C)C)C(=O)c3ccco3)n2)cc1 | 100% (inactive)

Compound | GFP response, % of DMSO
CC(=O)Nc1ccc(-c2csc(NC(=O)c3ccc(C)o3)n2)cc1 | 98.3% (inactive)
CNc1cc(CSC)nc(SCc2ccc(Cl)cc2Cl)n1 | 90.4% (inactive)
O=C1C(CSCc2ccccc2)NC(=S)N1c1ccccc1 (stereo not given) | 98.1% (inactive)
COCCn1c(=N)c(C(=O)NCc2ccco2)cc2c(=O)n3ccccc3nc21 | 102% (inactive)
Cc1ccc(-c2csc(NC(=O)c3ccno3)n2)cc1 | 95.1% (inactive)
Cc1cccc(CN2CCSc3sccc3C2=O)c1 | 98.2% (inactive)
COC(=O)c1ccc(/C=C/C(=O)c2ccc(OC)cc2)cc1 | 94.9% (inactive)
CCOC(=O)CCS(=O)(=O)c1nc(-c2ccccc2)cc(C(F)(F)F)n1 | 127% (inactive)
CCCN(Cc1nnc(-c2ccccc2Cl)o1)C(=O)c1cc([N+](=O)[O-])cc([N+](=O)[O-])c1 | 98.6% (inactive)
COc1ccc(-c2[nH]ncc2N=Nc2ccccc2)cc1 | 92.2% (inactive)
Cc1cccc(Cn2cc(/C=C/[N+](=O)[O-])c3ccccc32)c1 | 101% (inactive)
OC1(c2ccc(F)cc2)CSC(=Nc2cccnc2)N1Cc1ccco1 (stereo not given) | 104% (inactive)
COc1cc(/C=C2\N=C(C)OC2=O)cc(Cl)c1OC(C)=O | 99.8% (inactive)
O=c1c2c(-c3ccc(Cl)cc3)csc2ncn1/N=C/c1cccc([N+](=O)[O-])c1O | 96.2% (inactive)
O=[N+]([O-])c1cc(O)c2ncccc2c1 | 94.3% (inactive)
CCc1nnc(NC(=O)c2ccc(S(=O)(=O)N(CC(C)C)CC(C)C)cc2)o1 | 100% (inactive)
CCn1c(=O)c(C(=O)NCc2ccc(OC)cc2)c(O)c2ccccc21 | 100% (inactive)
CS(=O)(=O)N1N=C(c2ccco2)CC1c1ccc(Cl)cc1 (stereo not given) | 101% (inactive)
CC1(C)CCN2CCC(C)(C)c3c(O)ccc1c32 | 101% (inactive)
O/C=c1\ccc2cccc3nc(C(F)(F)F)nc1c23 | 108% (inactive)

assay: modulators of CIT2-GFP expression in yeast, confirmation, S. cerevisiae, GFP fusion, cherry picks, mother/daughter gates (AID 2274); settings: S. cerevisiae CIT2-GFP strain, flow cytometry, 3 h; at 10 µM; active compounds read high

Compound | GFP response, % of DMSO
O=C(/C=C/c1ccc(F)cc1)NC(=S)NNC(=O)c1cnccn1 | 124% (inactive)
Cc1ccc(/C=C/C(=O)c2ccc(C)cc2)cc1 | 102% (inactive)
Cc1nn(Cc2ccc([N+](=O)[O-])cc2)c(=O)n1-c1cccc(Cl)c1 | 99.7% (inactive)
Cn1c(=O)[nH]c(=O)c2c1nc(N1CCCCC1)n2CCOc1ccccc1 | 103% (inactive)
COC(=O)NC1CCC(CC2CCC(NC(=O)OC)CC2)CC1 (stereo not given) | 103% (inactive)
COCCNC(=O)c1ccc(Cl)c(Cl)c1 | 105% (inactive)
COc1cc(-c2nc3ccccn3c2NCC2CCCO2)ccc1O (stereo not given) | 106% (inactive)
CC(=O)Nc1ccc(NC(=O)c2nc(S(=O)(=O)Cc3cccc(C)c3)ncc2Cl)cc1 | 104% (inactive)
O=C(COc1ccccc1[N+](=O)[O-])Nc1ccc(NC(=O)c2cc3ccccc3o2)cc1 | 92.2% (inactive)
CCOC(=O)/C(=N\NC(=O)c1ccccc1)c1ccccc1 | 101% (inactive)
COC(=O)c1ccc(N2C(=O)CC(Sc3n[nH]c(C)n3)C2=O)cc1 (stereo not given) | 106% (inactive)
CC(C)C(=O)NC(c1cccs1)c1cc([N+](=O)[O-])c2cccnc2c1O (stereo not given) | 98.8% (inactive)
Cc1ccc(/C=N/Nc2ncc(Cl)cc2Cl)s1 | 107% (inactive)
CCOC(=O)Cc1csc(NC(=O)c2sc3nc4c(C)cc(C)cc4cc3c2N)n1 | 115% (inactive)
Cn1cc([N+](=O)[O-])c(C(=O)Nc2nc(-c3ccc(Cl)cc3)cs2)n1 | 100% (inactive)
CCCCOC(=O)C1CCC[C@@H](C)N1 (stereo not given in full) | 100% (inactive)
CCN=C(NCC)SC1CC(=O)N(c2cccc(OCC)c2)C1=O (stereo not given) | 103% (inactive)
COc1ccc(NC2=C(Cl)C(=O)N(CCc3ccccc3)C2=O)c(OC)c1 | 98.4% (inactive)
COc1ccccc1-c1noc(CCC(=O)Nc2cccc(C(F)(F)F)c2)n1 | 100% (inactive)
COc1ccc(-c2csc(N(CC(C)C)C(=O)c3ccco3)n2)cc1 | 98.6% (inactive)

Compound | GFP response, % of DMSO
CC(=O)Nc1ccc(-c2csc(NC(=O)c3ccc(C)o3)n2)cc1 | 105% (inactive)
CNc1cc(CSC)nc(SCc2ccc(Cl)cc2Cl)n1 | 88.3% (inactive)
O=C1C(CSCc2ccccc2)NC(=S)N1c1ccccc1 (stereo not given) | 99.7% (inactive)
COCCn1c(=N)c(C(=O)NCc2ccco2)cc2c(=O)n3ccccc3nc21 | 100% (inactive)
Cc1ccc(-c2csc(NC(=O)c3ccno3)n2)cc1 | 100% (inactive)
Cc1cccc(CN2CCSc3sccc3C2=O)c1 | 112% (inactive)
COC(=O)c1ccc(/C=C/C(=O)c2ccc(OC)cc2)cc1 | 99.3% (inactive)
CCOC(=O)CCS(=O)(=O)c1nc(-c2ccccc2)cc(C(F)(F)F)n1 | 100% (inactive)
CCCN(Cc1nnc(-c2ccccc2Cl)o1)C(=O)c1cc([N+](=O)[O-])cc([N+](=O)[O-])c1 | 94.4% (inactive)
COc1ccc(-c2[nH]ncc2N=Nc2ccccc2)cc1 | 97.2% (inactive)
Cc1cccc(Cn2cc(/C=C/[N+](=O)[O-])c3ccccc32)c1 | 97.3% (inactive)
OC1(c2ccc(F)cc2)CSC(=Nc2cccnc2)N1Cc1ccco1 (stereo not given) | 108% (inactive)
COc1cc(/C=C2\N=C(C)OC2=O)cc(Cl)c1OC(C)=O | 108% (inactive)
O=c1c2c(-c3ccc(Cl)cc3)csc2ncn1/N=C/c1cccc([N+](=O)[O-])c1O | 99.3% (inactive)
O=[N+]([O-])c1cc(O)c2ncccc2c1 | 122% (inactive)
CCc1nnc(NC(=O)c2ccc(S(=O)(=O)N(CC(C)C)CC(C)C)cc2)o1 | 102% (inactive)
CCn1c(=O)c(C(=O)NCc2ccc(OC)cc2)c(O)c2ccccc21 | 101% (inactive)
CS(=O)(=O)N1N=C(c2ccco2)CC1c1ccc(Cl)cc1 (stereo not given) | 101% (inactive)
CC1(C)CCN2CCC(C)(C)c3c(O)ccc1c32 | 121% (inactive)
O/C=c1\ccc2cccc3nc(C(F)(F)F)nc1c23 | 179% (active)
